Source: PubChem BioAssay AID2284067 (EPA ToxCast)
Active and inactive are the calls of the source. How the source made its calls: active means hit-call score of the fitted dose curve at least 0.9, where 1 is the maximum; inactive means score below 0.9.

target: human DYRK1A CMGC Kinase, DYRK1A (gene 1859) (UniProt Q13627); assay: ERF_FR_ENZ_hDYRK1A: Eurofins (ERF) Enzymatic Radiometric [Km ATP] KinaseProfiler LeadHunter Assay for human DYRK1A CMGC Kinase
Protocol: ERF_FR_ENZ_hDYRK1A is a biochemical, single-readout assay that uses extracted gene-proteins in a cell-free assay. Measurements were taken 0.5 hour after chemical dosing in a 96-well plate. See DYRK1A Human CMGC Kinase Enzymatic LANCE Assay [Km ATP], Cerep.ERF_FR_ENZ_hDYRK1A is an assay component calculated from the ERF_FR_ENZ_hDYRK1A assay. It is designed to measure enzyme activity using a type of enzyme reporter as detected by fluorescence intensity with LANCE technology.Data from the assay component ERF_FR_ENZ_hDYRK1A was analyzed at the assay endpoint, ERF_FR_ENZ_hDYRK1A, in the positive analysis fitting direction relative to DMSO as the negative control and baseline of activity. Using a type of enzyme reporter, loss-of-signal activity can be used to understand changes in enzymatic activity as they relate to gene DYRK1A. To generalize the intended target to other relatable targets, this assay endpoint is annotated to the kinase intended target family, where the subfamily is serine/threonine kinase.
DYRK1A (h) is incubated with 8 mM MOPS pH 7.0, 0.2 mM EDTA, 50 uM […], 10 mM MgAcetate and [gamma-33P]-ATP (specific activity and concentration as required). The reaction is initiated by the addition of the Mg/ATP mix. After incubation for 40 minutes at room temperature, the reaction is stopped by the addition of phosphoric acid to […] a concentration of 0.5%. […]

| Compound | AC50 |
| --- | --- |
| O=C(/C=C/c1ccc(O)cc1)CC(=O)/C=C/c1ccc(O)cc1 | 128 nM (active) |
